From PubChem BioAssay (EPA / NIEHS)
Several values for one entry are separate records, joined by “and”; a condition that tells them apart may be missing. Identical values can stand only once. Where a structure was tested more than once in an assay, its records may differ in their call. Activity calls are given as the source filed them. The calls were made as follows: active = hit-call score of the fitted dose curve at least 0.9, where 1 is the maximum; inactive = score below 0.9.

Tests used:
[1] = read-out: Vascular endothelial growth factor receptor 2 (Homo sapiens) (UniProt P35968); experiment: BSK_4H_VEGFRII: BioMAP Diversity Plus: 4H Assay for Vascular endothelial growth factor receptor 2 (VEGFR2) Biomarker Activity (AID 2283031); details: primary human endothelial cells (HUVEC); actives raise or lower the signal;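 as to AC50: cell-surface VEGFR2 protein level quantified by ELISA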
Method in brief: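 Measured by ELISA after 24 h of compound treatment: VEGFR2 on primary human umbilical vein endothelial cells, fitted in both directions relative to DMSO. Parallel cultures received SRB staining (560 nm) for overt cytotoxicity.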

[2] = read-out: Human Leukocyte Antigen - DR isotype (HLADR), HLA-DRA (gene 3122); experiment: BSK_BE3C_HLADR: BioMAP Diversity Plus: BE3C Assay for Human Leukocyte Antigen - DR isotype (HLADR) Biomarker Activity (AID 2283032); details: primary human bronchial epithelial cells; actives raise or lower the signal
Method in brief: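 Human primary bronchial epithelial cells in the BE3C system were exposed to chemicals for 24 h, after which HLA-DR levels were quantified by ELISA. Activity was fitted bidirectionally, gain or loss of signal, against DMSO as negative control and baseline.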

[3] = read-out: Vascular cell adhesion molecule 1 (VCAM1), VCAM1 (gene 7412); experiment: BSK_4H_VCAM1: BioMAP Diversity Plus: 4H Assay for Vascular cell adhesion molecule 1 (VCAM1) Biomarker Activity (AID 2283033); details: primary human endothelial cells (HUVEC); actives raise or lower the signal;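 as to outcome: cell-surface VCAM-1 protein measured by ELISA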
Method in brief: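 Primary human umbilical vein endothelial cells were exposed to chemicals for 24 h, after which VCAM-1 was quantified by ELISA. Responses were fitted bidirectionally against DMSO as negative control and activity baseline.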

[4] = read-out: Monokine induced gamma interferon (MIG), CXCL9 (gene 4283); experiment: BSK_BE3C_MIG: BioMAP Diversity Plus: BE3C Assay for Monokine induced gamma interferon (MIG) Biomarker Activity (AID 2283035); details: primary human bronchial epithelial cells; actives raise or lower the signal;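 as to outcome: MIG protein measured by ELISA in BE3C cultures after 24 h of dosing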
Method in brief: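 Primary human bronchial epithelial cells treated for 24 h; MIG levels measured by ELISA, fitted bidirectionally versus DMSO. Parallel SRB total-protein staining assessed cytotoxicity.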

[5] = read-out: Transforming growth factor beta 1 (TGFb1), TGFB1 (gene 7040); experiment: BSK_BE3C_TGFb1: BioMAP Diversity Plus: BE3C Assay for Transforming growth factor beta 1 (TGFb1) Biomarker Activity (AID 2283036); details: primary human bronchial epithelial cells; actives raise or lower the signal
Method in brief: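 Human primary bronchial epithelial cells (BE3C system) were dosed with chemical and TGF-b1 levels measured by ELISA at 24 h. Activity was fitted bidirectionally relative to DMSO negative control as baseline.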

[6] = read-out: Plasminogen activator inhibitor-1 (PAI1), SERPINE1 (gene 5054); experiment: BSK_BE3C_PAI1: BioMAP Diversity Plus: BE3C Assay for Plasminogen activator inhibitor-1 (PAI1) Biomarker Activity (AID 2283037); details: primary human bronchial epithelial cells; actives raise or lower the signal
Method in brief: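 Human primary bronchial epithelial cells were exposed to chemical for 24 h, then PAI-1 was quantified by ELISA. Activity was fitted bidirectionally relative to the DMSO negative control baseline.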

[7] = read-out: urokinase plasminogen activator (uPA), PLAU (gene 5328); experiment: BSK_BE3C_uPA: BioMAP Diversity Plus: BE3C Assay for urokinase plasminogen activator (uPA) Biomarker Activity (AID 2283038); details: primary human bronchial epithelial cells; actives raise or lower the signal;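 as to outcome: uPA protein level quantified by ELISA in cell cultures; uPA read one day after compound addition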
Method in brief: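 ELISA for uPA on human primary bronchial epithelial cultures 24 h post-treatment, gain or loss against DMSO. Parallel SRB staining (0.1% after 10% TCA fixation, 560 nm) assessed overt cytotoxicity.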

[8] = read-out: Urokinase-type plasminogen activator receptor (uPAR), PLAUR (gene 5329); experiment: BSK_BE3C_uPAR: BioMAP Diversity Plus: BE3C Assay for Urokinase-type plasminogen activator receptor (uPAR) Biomarker Activity (AID 2283039); details: primary human bronchial epithelial cells; actives raise or lower the signal;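 as to outcome: cells exposed to compound for one day before measurement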
Method in brief: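 Primary human bronchial epithelial cells were dosed with chemical and harvested 24 h later; uPAR was quantified by ELISA. Activity was fitted bidirectionally against DMSO as negative control and baseline.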

[9] = read-out: Interleukin-6 (IL6), IL6 (gene 3569); experiment: BSK_CASM3C_IL6: BioMAP Diversity Plus: CASM3C Assay for Interleukin-6 (IL6) Biomarker Activity for (AID 2283040); details: primary human coronary artery smooth muscle cells; actives raise or lower the signal
[10] = read-out: Interferon-gamma inducible Protein 10 (IP10), CXCL10 (gene 3627); experiment: BSK_BE3C_IP10: BioMAP Diversity Plus: BE3C Assay for Interferon-gamma inducible Protein 10 (IP10) Biomarker Activity (AID 2283034); details: primary human bronchial epithelial cells; actives raise or lower the signal
Method in brief: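 Human primary bronchial epithelial cells were exposed to chemicals for 24 hours, after which IP-10 levels were measured by ELISA. Data were fitted bidirectionally against DMSO, which served as the negative control and activity baseline.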

SMILES	outcome [1]	outcome [2]	outcome [3]	outcome [4]	outcome [5]	outcome [6]	outcome [7]	outcome [8]	outcome [9]	outcome [10]	AC50 [1]	AC50 [2]	AC50 [6]	AC50 [9]	AC50 [3]	AC50 [8]	AC50 [5]	AC50 [4]	AC50 [7]	AC50 [10]
CCNc1nc(Cl)nc(NC(C)C)n1	inactive	inactive	inactive	inactive	inactive	inactive	inactive	inactive	inactive											
CC(Oc1ccc(Cl)cc1Cl)C(=O)O (stereo not given)	inactive	inactive	inactive	inactive	inactive	inactive	inactive	inactive	inactive	inactive										
COC(=O)C(C)Oc1ccc(Oc2ccc(Cl)cc2Cl)cc1 (stereo not given)	inactive	inactive	inactive	inactive	inactive	inactive	inactive	inactive	inactive	inactive	20 µM (active)	9.71 µM (active) and 20 µM (active)	32.5 µM (active)	32.6 µM (active)						
CON(C)C(=O)Nc1ccc(Cl)c(Cl)c1	inactive	inactive	inactive	inactive	inactive	inactive	inactive	inactive	inactive	inactive										
CCOP(=S)(OCC)SCn1c(=O)oc2cc(Cl)ccc21	inactive	inactive		inactive	inactive	inactive	inactive		inactive	inactive					26.1 µM (active)	0.147 µM (active)				
COc1nc(C)nc(NC(=O)NS(=O)(=O)c2ccccc2Cl)n1	inactive	inactive	inactive	inactive	inactive	inactive	inactive	inactive	inactive								0.29 µM (active)			
CO/C=C(/C(=O)OC)c1ccccc1Oc1cc(Oc2ccccc2C#N)ncn1	inactive			inactive	inactive	inactive	inactive	inactive	inactive		21.1 µM (active)	16.5 µM (active) [middle of 4 runs]	21.1 µM (active)	15.8 µM (active) and 21.1 µM (active)						
CCNc1nc(Cl)nc(NCC)n1	inactive	inactive	inactive	inactive	inactive	inactive	inactive	inactive	inactive	inactive										
C#CCOS(=O)OC1CCCCC1Oc1ccc(C(C)(C)C)cc1 (stereo not given)					inactive				inactive		20 µM (active)	13.8 µM (active)	18.4 µM (active)		26.8 µM (active)	20 µM (active)		25.5 µM (active)	27 µM (active)	
Cc1ccc(-c2c(Cl)nc(C#N)n2S(=O)(=O)N(C)C)cc1				inactive	inactive		inactive	inactive	inactive		20 µM (active)	5.94 µM (active)	3.97 µM (active)		16.6 µM (active)					
CCCCNC(=O)n1c(NC(=O)OC)nc2ccccc21	inactive	inactive	inactive	inactive	inactive	inactive	inactive	inactive	inactive											
CC1=C(C(=O)Nc2ccccc2)SCCO1	inactive	inactive	inactive	inactive	inactive	inactive		inactive	inactive										3.97 µM (active)	
CNC(=S)S	inactive	inactive		inactive	inactive	inactive	inactive		inactive	inactive					22.4 µM (active)	11.7 µM (active)				
Cc1c(F)c(F)c(COC(=O)C2C(/C=C(\Cl)C(F)(F)F)C2(C)C)c(F)c1F (stereo not given)	inactive	inactive	inactive	inactive	inactive	inactive	inactive	inactive	inactive											
CCON=C(CC)C1=C(O)CC(c2c(C)cc(C)cc2C)CC1=O (stereo not given)	inactive	inactive	inactive	inactive	inactive	inactive	inactive	inactive	inactive	inactive										
COc1cnc(OC)n2nc(NS(=O)(=O)c3c(OCC(F)F)cccc3C(F)(F)F)nc12	inactive	inactive	inactive	inactive	inactive	inactive	inactive	inactive	inactive	inactive			0.0487 µM (active)							
CCCCC(CC)COC(=O)c1ccccc1C(=O)OCC(CC)CCCC (stereo not given)	inactive	inactive	inactive	inactive	inactive	inactive	inactive	inactive		inactive				7.31 µM (active)						
COc1nc(C)nc(NC(=O)NS(=O)(=O)c2ccccc2CCC(F)(F)F)n1	inactive	inactive	inactive	inactive	inactive	inactive	inactive	inactive	inactive	inactive										
Oc1ccccc1-c1ccccc1	inactive	inactive	inactive	inactive	inactive	inactive	inactive	inactive	inactive											
O=C(O)c1nc(Cl)ccc1Cl	inactive	inactive	inactive	inactive	inactive	inactive	inactive	inactive	inactive			28.8 µM (active)								
CCOc1cc(Oc2ccc(C(F)(F)F)cc2Cl)ccc1[N+](=O)[O-]	inactive		inactive	inactive	inactive	inactive	inactive	inactive	inactive			9.39 µM (active)								
COC(=O)C=C(C)OP(=O)(OC)OC	inactive	inactive	inactive	inactive	inactive	inactive	inactive	inactive	inactive	inactive										
C=CCC1=C(C)C(OC(=O)C2C(C=C(C)C)C2(C)C)CC1=O (stereo not given)	inactive	inactive		inactive	inactive	inactive	inactive	inactive	inactive		21 µM (active) and 29.4 µM (active) and 20 µM (active)	15.7 µM (active) and 32.3 µM (active) and 30.9 µM (active)			31.6 µM (active) [middle of 4 runs]	0.223 µM (active)				
CCCCOC(=O)c1ccccc1C(=O)OCCCC	inactive	inactive	inactive	inactive	inactive	inactive	inactive	inactive	inactive	inactive										
CN(C)C(=S)SSC(=S)N(C)C	inactive								inactive			8.69 µM (active)	27.1 µM (active)		29.3 µM (active)	9.65 µM (active)	12.9 µM (active)	11.2 µM (active)	7.75 µM (active)	10.7 µM (active)
